# High-throughput results (PubChem)
# Anthrax LF prot: Bacillus anthracis LF protease inhibitors, primary screen, biochemical, multiplex microsphere, MLPCN library; 360,000 tested, 0.12% active; multiplex microsphere protease cleavage assay; inhibition, % at 10 µM; AID 588501, 2011; note: plate controls were buffer without enzyme for full effect and enzyme alone for no effect
# Target sequence (P15917 whole entry, looked up): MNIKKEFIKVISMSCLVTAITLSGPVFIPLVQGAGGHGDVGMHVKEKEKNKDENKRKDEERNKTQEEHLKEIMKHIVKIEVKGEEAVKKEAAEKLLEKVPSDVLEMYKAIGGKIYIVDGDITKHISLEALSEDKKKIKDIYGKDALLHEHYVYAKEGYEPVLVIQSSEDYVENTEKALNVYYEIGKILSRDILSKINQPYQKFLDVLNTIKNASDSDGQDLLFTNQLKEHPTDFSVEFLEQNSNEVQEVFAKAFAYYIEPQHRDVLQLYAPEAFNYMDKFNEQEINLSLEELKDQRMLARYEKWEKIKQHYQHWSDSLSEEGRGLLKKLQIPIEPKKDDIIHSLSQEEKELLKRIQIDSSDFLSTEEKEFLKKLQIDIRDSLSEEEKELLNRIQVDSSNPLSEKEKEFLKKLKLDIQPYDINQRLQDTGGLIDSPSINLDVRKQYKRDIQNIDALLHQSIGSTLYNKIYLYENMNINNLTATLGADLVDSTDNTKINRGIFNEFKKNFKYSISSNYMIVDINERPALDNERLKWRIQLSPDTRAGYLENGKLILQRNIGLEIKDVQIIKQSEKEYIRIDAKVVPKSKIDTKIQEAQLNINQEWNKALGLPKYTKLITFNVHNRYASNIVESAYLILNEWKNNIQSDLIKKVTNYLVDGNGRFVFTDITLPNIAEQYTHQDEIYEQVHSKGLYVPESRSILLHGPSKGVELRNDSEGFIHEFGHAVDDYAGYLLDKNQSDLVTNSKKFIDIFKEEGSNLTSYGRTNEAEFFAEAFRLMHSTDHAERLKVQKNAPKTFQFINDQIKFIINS
# GDH-TPI counter-1: GDH-TPI coupling enzyme inhibitors, primary screen, artefact control for M. tuberculosis FBA inhibitor project, biochemical, absorbance, full deck | inhibition, % at 4.8 µM | 360,000 tested, 1.2% active | GDH-TPI coupled enzyme counterscreen, NADH absorbance; in the data active = inhibition above about 30%;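 note: 0% = DMSO wells and 100% = wells lacking the enzyme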
# BoNT F protease: BoNT/F light chain protease inhibitors, primary screen, biochemical, flow cytometry, MLPCN library; Botulinum neurotoxin type F light chain protease (Clostridium botulinum); Multiplex microsphere protease cleavage assay; inhibition, % at 10 µM; 360,000 tested, 0.22% active; in the data active = inhibition above about 35%, passing the limit was not always enough; inconclusive = no clear call, values can overlap the other calls; note: plate controls were buffer without enzyme for full effect and enzyme alone for no effect
# Autofluor counter: counter-screen for toxin protease inhibitors: compound fluorescence | compound autofluorescence counterscreen, microsphere flow cytometry; active compounds read high | fluorescence intensity (no concentration beside the values) | 360,000 tested, 3.1% active; in the data active = fluorescence intensity above about 16000; inconclusive = no clear call, values can overlap the other calls
# FBA Mtb inh: Mtb FBA enzyme inhibitors, primary screen, biochemical, fluorescence, strain H37Rv; Fructose-bisphosphate aldolase (Mycobacterium tuberculosis (strain ATCC 25618 / H37Rv)), …; purified M. tuberculosis FBA, fluorescence read-out; inhibition, % at 1 µM; 360,000 tested, 2.3% active; AID 588726, 2011; in the data active = inhibition above about 27%;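 note: 0% = vehicle and 100% = reference inhibitor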
# BoNT-A LC inh2: BoNT/A light chain protease inhibitors, primary screen, biochemical, flow cytometry, MLPCN library; inhibition, % at 10 µM; AID 588499, 2011; 360,000 tested, 0.17% active; multiplex microsphere protease substrate cleavage; Botulinum neurotoxin type A light chain protease (Clostridium botulinum A str. ATCC 3502); note: plate controls were buffer without enzyme for full effect and enzyme alone for no effect
# Mtb FBA inh conf: M. tuberculosis aldolase blockers, biochemical, fluorescence, strain H37Rv, confirmation | AID 651616, 2012 | purified M. tuberculosis FBA, fluorescence read-out | shares compounds with FBA Mtb inh | 5,600 tested, 78% active | inhibition, % at 1 µM; in the data active = inhibition above about 27%;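 note: 0% = vehicle wells and 100% = reference inhibitor wells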
# GDH-TPI counter-2: GDH-TPI coupling enzyme inhibitors, artefact control for M. tuberculosis FBA inhibitor project, biochemical, fluorescence, high throughput | shares compounds with FBA Mtb inh | GDH-TPI coupled enzyme counterscreen | inhibition, % at 1 µM | 5,600 tested, 81% active | AID 652141, 2013; in the data active = inhibition above about 10%
# GDH-TPI dose: GDH-TPI coupling enzyme inhibitors, dose response, artefact control for M. tuberculosis FBA inhibitor project, biochemical, fluorescence, IC50; shares compounds with FBA Mtb inh; IC50, µM; GDH-TPI coupled enzyme assay, artifact counterscreen; AID 652145, 2013; 170 tested, 79% active; call rule not given here
# An asterisk follows results filed as active; ? = inconclusive; . = not tested or not shown; + = active, no number. Only some compounds are listed: those with a hit (about 6.7% of all), similar ones and a draw of the others. Cut-off read from the data, not from the text of the source, unless noted: active = inhibition above about 30%; inconclusive = no clear call, values can overlap the other calls; inactive = below that.
SMILES,Anthrax LF prot,GDH-TPI counter-1,BoNT F protease,Autofluor counter,FBA Mtb inh,BoNT-A LC inh2,Mtb FBA inh conf,GDH-TPI counter-2,others
CCCCn1c(NC(=O)c2ccc(Br)o2)c(S(=O)(=O)c2ccccc2)c2nc3ccccc3nc21,-9,21,8,14924,59*,7,6,-4,
CCN(C(=O)Cc1c(C(=O)O)n(C)c2ccccc12)c1cc(OC)ccc1OC,6,8,-12,3868,4,1,.,.,
Cc1ccccc1OCC(=O)N1N=C(C(F)(F)F)CC1(O)C(C)(C)C (stereo unspecified),4,-3,14,3769,-13,0,.,.,
O=C(O)CCc1nn2cc(-c3ccccc3)nc2[nH]c1=O,-6,18,-3,2686,45*,0,113*,92*,
Cc1ccn2c(NC(C)(C)C)c(-c3cccs3)nc2c1,-4,-4,-1,4251,33*,0,+,+,
O=[N+]([O-])c1cccc(C=NN=C2c3ccccc3-c3ccccc32)c1,-4,9,-5,2805,30*,0,144*,109*,
CN(C(=O)CSc1nc(N)c2c3c(sc2n1)CSC(C)(C)C3)c1ccccc1,1,3,-7,2182,31*,2,61*,49*,
Cc1ccc(NC(=O)Nc2nnc(CSCCOc3ccc(Cl)cc3)s2)cc1,1,0,1,2406,3,0,.,.,
COc1cccc2[nH]c(C(=O)NCC3CCCO3)cc12 (stereo unspecified),-3,-7,-10,3562,32*,0,126*,97*,
Cc1cc(C)c(C#N)c(N2CCCC2)n1,-3,13,-12,8273,30*,-1,135*,92*,
CCc1nc(NCC2CCCO2)c(C#N)c2c1COC(C)(C)C2 (stereo unspecified),-2,9,-1,4063,71*,0,140*,105*,
CC(C)[C@H](N)C(=O)NC[C@H](CC(=O)NC[C@H]1CC[C@H](C(=O)O)CC1)c1ccc(Cl)cc1,2,8,10,3627,-4,-1,.,.,
O=C(Nc1cnn(Cc2ccc(F)cc2)c1)c1cc(-c2ccco2)on1,-5,3,8,5409,-2,0,.,.,
Cc1cc(=O)[nH]c(SCC(=O)N2CCCc3ccccc32)n1,3,9,5,12890,-1,1,.,.,
O=C(NCCN1CCOCC1)c1ccc2c(c1)N(Cc1ccc(F)cc1)C(=O)CS2,-8,2,-5,6070,-1,0,.,.,
CC1CCCCN1Cc1c(O)ccc2c(=O)c(-c3ccc(Br)cc3)coc12 (stereo unspecified),-4,16,-16,2965,42*,0,+,164*,
CCN(CC)Cc1c(O)ccc2c(=O)c(-c3ccccc3)coc12,2,21,16,3900,69*,2,61*,43*,
CCCNC(=O)c1oc2ccc3c(c2c1C)C(=O)CC(C)(C)O3,-2,12,17,3812,36*,1,55*,51*,
CCn1cc(C(=O)O)c(=O)c2cc(F)c(N3CCN(S(=O)(=O)c4ccc(NC(C)=O)cc4)CC3)cc21,-2,12,3,2591,50*,0,-4,-3,
CC1CCc2c(sc(Nc3nc4c(F)cccc4s3)c2C(N)=O)C1 (stereo unspecified),0,15,-4,2728,28*,1,113*,99*,
N/C(=N\OC(=O)Cc1cccs1)c1cccc([N+](=O)[O-])c1,1,3,-3,2132,-1,0,.,.,
CCCn1nnnc1NCc1c(F)cccc1Cl,-2,-2,-1,2243,68*,0,-7,-6,
O=C1CCCc2ccccc2N1Cc1ccc(F)cc1,1,-4,-7,4265,5,0,.,.,
Cc1cc(Br)ccc1OCCOCCN1CCCC1,5,12,?,2803,1,3,.,.,
CCc1nc(NC2CCCCC2)c(C#N)c2c1COC(C)(C)C2,0,1,-1,4621,7,0,.,.,
SMILES,Anthrax LF prot,GDH-TPI counter-1,BoNT F protease,Autofluor counter,FBA Mtb inh,BoNT-A LC inh2,Mtb FBA inh conf,GDH-TPI counter-2,others
N#Cc1ccc(-c2ccc(OCC(=O)NCCc3ccccc3)cc2)cc1,-1,5,-2,2281,38*,0,5,2,
COc1ccc(OC)c(S(=O)(=O)Nc2ccc3c(c2)n(C)c(=O)n3C)c1,-6,2,-10,3800,62*,1,140*,93*,
Cn1c(N)c(S(=O)(=O)c2ccc(Br)cc2)c2nc3ccccc3nc21,-1,29,3,6280,107*,2,19,18*,
CSc1cc(-c2ccc(Cl)cc2)[nH]c(=O)c1C#N,-1,-1,-2,2428,13,0,.,.,
C[C@@H]1CN([C@H](C)CO)C(=O)c2cc(/C=C/c3ccccc3)cnc2O[C@H]1CN(C)C(=O)NC1CCCCC1,0,12,4,3974,60*,0,75*,70*,
Cc1cc(C)cc(-n2nnnc2-c2cn(C)nc2C(F)(F)F)c1,2,-7,-5,3287,-3,0,.,.,
C=CCn1c(=O)c2ccccc2n2c(Sc3nnnn3-c3ccccc3)nnc12,0,1,2,3259,5,1,.,.,
Cc1ccc(NC(=O)CN(C)CC(=O)Nc2ccccc2C(=O)Nc2ccccc2)cc1,-5,0,-2,4281,73*,0,6,-4,
Cc1cc(=O)oc2cc(OCC(=O)N3C[C@H]4C[C@@H](C3)c3cccc(=O)n3C4)ccc12,4,-6,-5,5029,6,0,.,.,
Cc1ccc2c(c1)=N/C(=N\c1[nH]c(O)c3ccccc13)N=2,6,15,27,3486,-2,3,.,.,
CC(CN1CCCCC1)OC(=O)CCc1ccccc1 (stereo unspecified),-11,-4,2,4040,-3,-1,.,.,
O=C(Oc1ccc2ccc(=O)oc2c1)c1cccs1,3,6,0,2409,66*,0,7,-5,
CC(=O)Oc1c(S(=O)(=O)c2ccc(C)cc2)c(C)nn1-c1ccccc1,-4,9,-4,3429,2,0,.,.,
